Assay outcomes as filed in PubChem.
Pol III holo inh – blocks replication by bacterial DNA polymerase III holoenzyme; Potency, µM (top dose mostly 57.1 µM), for the others: at the highest dose activity change, negative = inhibition; reconstituted DNA polymerase III holoenzyme replication, biochemical; AID 603; actives 0.25% (n = 71,000); note: potency is the fitted concentration of half-maximal effect; % is set by controls: 0 for no effect and ±100 for the full control effect
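Reconstituted *E. coli* holoenzyme (0.35 nM Pol III, 1 nM beta, 154 nM SSB, 2 nM primase) was preincubated with compound for 15 min at RT. Synthesis on 1.4 nM ssM13Gori ran 35 min, then was stopped with PicoGreen/EDTA and read as dsDNA fluorescence.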
Hsp90 Hop PPI – changes Hsp90-Hop TPR2A binding signal, up or down. AlphaScreen TPR2A-His6 binding biotin-Hsp90 C-terminal peptide. Potency, µM (top dose mostly 57 µM), for inactives: top-dose activity change, negative = inhibition. actives 0.44% (n = 71,000); active = well fitted curve in either direction with a large enough effect; inconclusive = small, poorly fitted or top-dose-only effect, or another doubt; note: potency is the fitted concentration of half-maximal effect; % is set by controls: 0 for no effect and ±100 for the full control effect
BRCT PPI green – BRCA1 BRCT-phosphoprotein interaction inhibition; P38398; BRCA1 BRCT-phosphopeptide binding, green fluorescence polarization; Potency, µM (top dose mostly 76.9 µM), without a hit: top-dose activity change, negative = inhibition, actives largely listed as inhibitors; actives 0.05% (n = 75,000); AID 875;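 note: potency is the fitted concentration of half-maximal effect; plate controls were peptide without protein for full effect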
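Compounds were incubated for 12 min at room temperature with a complex of 100 nM fluorescein-tagged pBACH1 decapeptide and 250 nM His-tagged BRCT protein. Buffer was phosphate pH 7.3 with EDTA, DTT and Tween 20. Disruption of binding lowers the polarization signal.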
Tau fil binding – binds recombinant human tau filaments; P10636; recombinant tau filaments, thioflavin S fluorescence, 15 h; filaments grown with octadecylsulfate alongside compound; Potency, µM (series often up to 57.1 µM), for the others: at the top dose activity change, negative = inhibition; actives 2% (n = 71,000); AID 596;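 note: potency is the fitted concentration of half-maximal effect; % is set by controls: 0 for no effect and ±100 for the full control effect; actives lower thioflavin S fluorescence by blocking filaments or displacing dye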
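Read-out: ThS fluorescence, 450 nm excitation/510 nm emission; lower signal marks blocked filament formation or displaced dye. Tau at 1 uM with 30 uM ODS, 10 uM ThS, 5 mM DTT, 100 mM NaCl, 10 mM HEPES pH 7.4; 15 h, 37 C.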
BRCT inh red – disrupts BRCA1 BRCT binding to phosphoprotein, red fluorophore readout | BRCT-phosphopeptide binding, red fluorescence polarization | Potency, µM (highest dose often 76.9 µM), without a hit: top-dose activity change, negative = inhibition, hits mostly inhibitors | actives 0.03% (n = 75,000) | AID 892; note: % is set by controls: 0 for no effect and ±100 for the full control effect
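Fluorescence polarization: 100 nM His-tagged BRCA1 BRCT with 100 nM TAMRA-labelled phospho-BACH1 decapeptide, phosphate buffer pH 7.3 with 150 mM NaCl, DTT, 0.01% Tween 20; 12 min RT. Binding inhibition seen as FP decrease.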
TsaE inh – YjeE (TsaE) inhibition, E. coli; purified YjeE enzyme, qHTS inhibition assay; Potency, µM; actives 0.05% (n = 71,000); AID 605
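Fluorescence polarization of a BODIPY Texas Red–ADP probe (2 uM) bound to purified YjeE (10 uM) was read after 15 min room-temperature incubation with compounds. Loss of polarization marks inhibitors; ADP serves as titrated control.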
Hsp90-TPR2A inh – confirmation and counter-screen of Hsp90 TPR2A co-chaperone interaction disrupters; shares compounds with Hsp90 Hop PPI; AlphaScreen TPR2A-His6 / biotin-Hsp90 peptide binding; activity, negative = inhibition, % at 40 µM or 46 µM, hits read low; actives 100% (n = 45);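 active = compound lowering the Hsp90 and TPR2A binding signal, whether or not the linker counterscreen also flagged it as an artifact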
Tau ThS bind – displaces Thioflavin S from human tau filaments | Potency, µM | shares compounds with Tau fil binding | recombinant tau filaments, Thioflavin S fluorescence displacement | actives 40% (n = 60); calls by dose curve
aSyn ThS displ – alpha-synuclein fibril binding by ThS displacement | shares compounds with Tau fil binding | recombinant alpha-synuclein fibrils, ThS fluorescence displacement | Potency, µM | actives 40% (n = 60) | AID 937; calls by dose curve
Abeta ThS displ – displaces Thioflavin S from Abeta1-42 fibrils | shares compounds with Tau fil binding | Potency, µM | Abeta1-42 fibrillization, thioflavin S fluorescence, overnight 37 C | actives 50% (n = 60); calls by dose curve
Target sequence (P05067 whole entry, looked up): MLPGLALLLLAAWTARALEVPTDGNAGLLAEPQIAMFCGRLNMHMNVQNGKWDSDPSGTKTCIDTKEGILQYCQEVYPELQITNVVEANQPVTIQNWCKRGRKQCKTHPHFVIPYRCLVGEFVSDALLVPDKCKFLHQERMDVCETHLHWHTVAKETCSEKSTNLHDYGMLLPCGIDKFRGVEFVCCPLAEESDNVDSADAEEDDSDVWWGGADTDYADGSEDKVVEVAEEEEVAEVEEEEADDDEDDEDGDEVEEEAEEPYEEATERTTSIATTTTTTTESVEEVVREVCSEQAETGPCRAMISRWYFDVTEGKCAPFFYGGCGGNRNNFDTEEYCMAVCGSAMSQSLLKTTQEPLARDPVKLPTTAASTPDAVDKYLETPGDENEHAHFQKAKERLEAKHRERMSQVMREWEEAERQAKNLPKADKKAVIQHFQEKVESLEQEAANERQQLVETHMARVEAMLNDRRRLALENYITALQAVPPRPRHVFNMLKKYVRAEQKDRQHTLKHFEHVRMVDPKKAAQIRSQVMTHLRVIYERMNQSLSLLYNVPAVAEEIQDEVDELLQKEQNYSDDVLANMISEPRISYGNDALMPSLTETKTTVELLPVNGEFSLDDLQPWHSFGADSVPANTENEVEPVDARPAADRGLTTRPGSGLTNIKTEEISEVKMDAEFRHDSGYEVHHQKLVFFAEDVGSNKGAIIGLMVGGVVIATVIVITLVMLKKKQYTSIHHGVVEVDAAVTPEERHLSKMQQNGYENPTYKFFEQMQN
* hit, by the source's call; i = inactive; u = inconclusive; x = no result given; [ ] = dose if it differs, or a comment. In the library only some 2.3% were active in any assay of this set; here they are far more common. Unless noted, calls come from the whole dose curve; as a rule, active = well fitted curve in the direction sought with a large enough effect; inconclusive = small, poorly fitted or top-dose-only effect, or another doubt; inactive = no such curve, though single readings can be large; an effect the other way counts as inactive or inconclusive.

SMILES | Pol III holo inh | Hsp90 Hop PPI | BRCT PPI green | Tau fil binding | BRCT inh red | TsaE inh | Tau ThS bind | aSyn ThS displ | Abeta ThS displ | others
Nc1ccccc1NC(=O)c1ccccc1 | 1.8% | u | -0.6% | i | -1.6% | i | i | i | i
Cc1cc(C)c2nc(N3CCCC(C(=O)N4CCC(C(N)=O)CC4)C3)sc2c1 (centres undefined) | -6.5% | -6.3% | -5.5% | 96.5% | -0.3% | i | x | x | x
O=S(=O)(Nc1cccc2ncccc12)c1cccs1 | 3.2% | 15.8µM* | -2.1% | -3.1% | 1.1% | i | x | x | x | Hsp90-TPR2A inh=-99.9*[alpha-screen platform artifact]
C=CCOC(=O)C(C#N)c1nc2ccccc2nc1N1CCN(c2ccccc2OC)CC1 (centres undefined) | -3.0% | u | 0.7% | 2.51µM* | -0.6% | i | 4.01µM* | 1.42µM* | 1.13µM*
COC(=O)c1ccc(C(NC(=O)OCc2ccccc2)/C(=C/[C@@H](C)C(=O)NCc2nc3ccccc3n2C)c2cccnc2)cc1 (some centres undefined) | 2.0% | -10.5% | -1.0% | 4.2% | -0.4% | i | x | x | x
Cc1cccn2c(=O)c3cc(C(=O)NCCN4CCOCC4)c(=N)n(CCc4ccccc4)c3nc12 | -28.1% | -26.8% | -2.4% | 0.501µM* | -0.7% | i | i | u | i
O=C(CCc1ccccc1)Nc1cc(Cl)ccc1O | 0.8% | 8.0% | -0.6% | -5.9% | -0.2% | i | x | x | x
CC(C)(C(=O)O)c1ccc([C@@H](O)CCCN2CCC(C(O)(c3ccccc3)c3ccccc3)CC2)cc1 | -4.9% | -1.9% | -1.7% | 8.5% | 2.4% | i | x | x | x
CC1(C)CC(=O)C(C(=O)CCCCC(=O)C2C(=O)CC(C)(C)CC2=O)C(=O)C1 | 0.8% | -2.3% | 1.6% | -35.5% | -1.2% | i | i | i | i
CN(C)c1ccc(C(=C2C=CC(=[N+](C)C)C=C2)c2ccc(N(C)C)cc2)cc1 | 39.8µM* | u | -1.8%[3.08 µM] | 0.126µM* | -4.4% | 5.01µM* | 0.18µM* | 0.151µM* | 0.15µM*
Cn1c(=O)[nH]c2nnc(-c3ccccc3)nc2c1=O | x | x | x | x | x | x | x | x | x | Hsp90-TPR2A inh=12.2
COCCCn1c(=N)c(C(=O)NCC2CCCO2)cc2c(=O)n3cccc(C)c3nc21 (centres undefined) | -14.2% | -3.9% | -1.3% | 9.4% | -1.0% | i | u | u | u
Cc1cc(C)c2nc(N3CCCC(C(=O)NCCN4CCOCC4)C3)sc2c1 (centres undefined) | -2.0% | 0.7% | 0.7% | -34.1% | -0.5% | i | i | i | i
C=C/C(C)=C/[C@]1(C)SC(=O)C(C)=C1O | -13.2% | -5.7% | -1.1% | -3.5% | -1.7% | i | x | x | x
O=c1[nH]c(=O)n([C@@H]2C[C@H](O)[C@H](CO)O2)cc1I | 0.4%[25.6 µM] | -4.9%[26 µM] | -2.3%[34.4 µM] | -4.3%[25.6 µM] | -0.8%[34.4 µM] | i | x | x | x
Cc1ccc2nc(NC(=O)C3CCCN(S(=O)(=O)c4cccc5nsnc45)C3)sc2c1 (centres undefined) | 4.8% | -16.6% | 23.2% | 7.94µM* | -1.2% | i | i | u | i
COc1cc(OC)c(/C=C2/C(=O)Nc3ccccc32)c(OC)c1 | -3.0% | -18.9% | -2.3% | -28.9% | -1.4% | i | i | i | i
CS(=O)(=O)N1CCC2(CC1)CN(c1cccc(-c3ccccc3)c1)C2 | -2.2% | u | -6.6% | -26.6% | -1.9% | i | x | x | x
Cc1ccccc1Cn1ccc(NC(=O)c2cnn3c(C(F)(F)F)cc(-c4ccco4)nc23)n1 | -9.6% | -9.2% | -9.0% | 2.51µM* | -0.5% | i | u | 2.63µM* | 6.74µM*
